{
  "source": "paper PMC4336329",
  "about": "(PLoS ONE, 2015)",
  "note": "Among all 310,000 compounds or so, about 2,200 (0.71%) showed an effect of 50% or more. The effect is printed as a negative number. Many of the other results were omitted from the sample, so strong results are more common in it than they were.",
  "data": [
    {"biological_target": "human ether-à-go-go-related gene (hERG) potassium channel (human, UniProt Q12809)", "sequence (Q12809 whole entry, looked up)": "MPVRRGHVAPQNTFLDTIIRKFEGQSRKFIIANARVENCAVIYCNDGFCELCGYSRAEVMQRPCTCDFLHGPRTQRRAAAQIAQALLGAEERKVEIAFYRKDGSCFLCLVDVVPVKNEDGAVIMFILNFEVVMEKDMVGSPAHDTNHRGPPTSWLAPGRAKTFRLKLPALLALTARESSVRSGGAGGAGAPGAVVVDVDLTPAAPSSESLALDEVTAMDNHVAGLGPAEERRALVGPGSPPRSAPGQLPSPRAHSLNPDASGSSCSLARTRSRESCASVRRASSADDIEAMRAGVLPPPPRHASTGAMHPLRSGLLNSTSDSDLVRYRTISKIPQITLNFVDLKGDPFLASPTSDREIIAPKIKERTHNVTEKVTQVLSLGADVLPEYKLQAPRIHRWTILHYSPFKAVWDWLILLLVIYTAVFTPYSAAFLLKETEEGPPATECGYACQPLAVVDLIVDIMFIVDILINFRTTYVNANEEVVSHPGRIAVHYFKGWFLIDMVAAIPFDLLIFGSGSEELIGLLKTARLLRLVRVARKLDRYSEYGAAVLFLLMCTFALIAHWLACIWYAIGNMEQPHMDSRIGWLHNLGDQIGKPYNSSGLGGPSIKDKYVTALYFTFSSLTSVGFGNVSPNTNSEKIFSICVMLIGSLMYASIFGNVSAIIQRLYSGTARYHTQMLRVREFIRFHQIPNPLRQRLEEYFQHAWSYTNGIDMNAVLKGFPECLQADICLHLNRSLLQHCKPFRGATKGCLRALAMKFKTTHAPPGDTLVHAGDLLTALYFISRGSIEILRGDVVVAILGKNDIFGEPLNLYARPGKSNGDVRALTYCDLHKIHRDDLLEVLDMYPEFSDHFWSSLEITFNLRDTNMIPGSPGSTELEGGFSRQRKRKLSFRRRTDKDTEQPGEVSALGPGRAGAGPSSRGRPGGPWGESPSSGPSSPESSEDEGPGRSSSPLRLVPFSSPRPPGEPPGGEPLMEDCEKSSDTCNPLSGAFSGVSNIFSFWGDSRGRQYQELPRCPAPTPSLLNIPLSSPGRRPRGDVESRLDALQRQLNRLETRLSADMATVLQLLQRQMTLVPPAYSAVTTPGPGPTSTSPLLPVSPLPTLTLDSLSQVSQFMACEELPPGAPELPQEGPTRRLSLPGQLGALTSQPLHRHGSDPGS", "test": "primary screen, population patch clamp on CHO cells stably expressing hERG; higher = less effect of the substance", "units": {"hERG current change (%, negative = inhibition) at 1uM": "%"}, "values": [
      {"smiles": "O=C(c1cc(-c2ccccc2)on1)N1CCCc2ccccc21", "hERG current change (%, negative = inhibition) at 1uM": 8.2},
      {"smiles": "N#CC1=C(N)Oc2nc[nH]c(=O)c2C1c1cccs1", "note": "(stereo not drawn)", "hERG current change (%, negative = inhibition) at 1uM": 17.3},
      {"smiles": "CCCCOC(=O)c1ccc(OC(=O)c2cccnc2)cc1", "hERG current change (%, negative = inhibition) at 1uM": 5.73},
      {"smiles": "O=C(COc1ccccc1)Nc1c(C(=O)N2CCC(N3CCCCC3)CC2)oc2ccccc12", "hERG current change (%, negative = inhibition) at 1uM": -9.1},
      {"smiles": "O=S(=O)(NC1CC1)c1ccc(F)c(F)c1", "hERG current change (%, negative = inhibition) at 1uM": 10.1},
      {"smiles": "COc1ccc(NC(=O)CSc2nnc(-c3ccoc3C)n2CCc2ccccc2)cc1", "hERG current change (%, negative = inhibition) at 1uM": 1.36},
      {"smiles": "Cc1ccc(CN2C(=O)CSC2c2ccc(F)cc2)cc1", "note": "(stereo not drawn)", "hERG current change (%, negative = inhibition) at 1uM": 12.2},
      {"smiles": "N=c1c2c(ncn1Cc1ccco1)Oc1cc(O)ccc1C2c1ccccc1", "note": "(stereo not drawn)", "hERG current change (%, negative = inhibition) at 1uM": -69.5},
      {"smiles": "O=C1NC(=S)N(c2ccccc2)C(=O)/C1=C/c1ccco1", "hERG current change (%, negative = inhibition) at 1uM": 5.88},
      {"smiles": "CN(C)c1cccc(C(=O)OC(C(=O)Nc2ccc(Cl)cc2C(F)(F)F)c2ccccc2)c1", "note": "(stereo not drawn)", "hERG current change (%, negative = inhibition) at 1uM": 0.322},
      {"smiles": "COc1cc(CN2CCC(n3nccc3NC(=O)c3ccccc3OC)CC2)ccc1F", "hERG current change (%, negative = inhibition) at 1uM": -77.6},
      {"smiles": "CCCCNC(=O)C1CCCN1C(=O)Nc1ccccc1", "note": "(stereo not drawn)", "hERG current change (%, negative = inhibition) at 1uM": 0.208},
      {"smiles": "CCOC(=O)c1ccc(NC(=S)N(CCCN2CCCCC2)Cc2ccco2)cc1", "hERG current change (%, negative = inhibition) at 1uM": -71.3},
      {"smiles": "CCOC(=O)c1c(CN(CC)CC)n(C)c2cc(Br)c(O)cc12.Cl", "hERG current change (%, negative = inhibition) at 1uM": -45},
      {"smiles": "CCOC(=O)C1CCCCN1Cc1cc(Cl)ccc1O", "note": "(stereo not drawn)", "hERG current change (%, negative = inhibition) at 1uM": 4.99},
      {"smiles": "Cc1cc(OCCN2CCC(Cc3ccccc3)CC2)ccc1[N+](=O)[O-].O=C(O)C(=O)O", "hERG current change (%, negative = inhibition) at 1uM": -53.5},
      {"smiles": "Cn1c(CCN2CCCCC2)nc2cc(NS(=O)(=O)c3ccc(Cl)cc3)ccc21", "hERG current change (%, negative = inhibition) at 1uM": -59.1},
      {"smiles": "COc1ccc(F)cc1C(=O)C1CCCN(Cc2cccn2-c2cccnc2)C1", "note": "(stereo not drawn)", "hERG current change (%, negative = inhibition) at 1uM": 5.09},
      {"smiles": "Cn1c(=O)c2c(nc(N3CCN(c4ccc([N+](=O)[O-])cc4)CC3)n2C)n(C)c1=O", "hERG current change (%, negative = inhibition) at 1uM": -81.7},
      {"smiles": "CC(=O)Nc1ccc(N/C=C(\\C#N)S(=O)(=O)c2ccc(Cl)cc2)cc1", "hERG current change (%, negative = inhibition) at 1uM": 11.1},
      {"smiles": "CC(=O)Nc1ccc(SC[C@H](Cc2ccccc2)N2CCN(CCc3ccccc3)CCC2=O)cc1", "hERG current change (%, negative = inhibition) at 1uM": 4.37},
      {"smiles": "COC(=O)c1ccccc1NC(=O)CN1CCN(Cc2ccccc2)CC1", "hERG current change (%, negative = inhibition) at 1uM": -69.6},
      {"smiles": "Cc1ccc2nc(NCCO)nc(-c3ccccc3)c2c1", "hERG current change (%, negative = inhibition) at 1uM": 1.36},
      {"smiles": "COc1ccccc1NC(=S)NC(=O)/C=C/c1cccs1", "hERG current change (%, negative = inhibition) at 1uM": 12.3},
      {"smiles": "COc1ccc(C(=O)C2CCCN(Cc3cccn3-c3cccnc3)C2)cc1OC", "note": "(stereo not drawn)", "hERG current change (%, negative = inhibition) at 1uM": -34.9},
      {"smiles": "Cc1cccn2c(=O)c3cc(C(=O)NCCN4CCOCC4)c(=N)n(CCCN4CCOCC4)c3nc12", "hERG current change (%, negative = inhibition) at 1uM": 16.7},
      {"smiles": "CC(=O)c1ccc(N2CCN(S(=O)(=O)c3csc(C(N)=O)c3)CC2)cc1", "hERG current change (%, negative = inhibition) at 1uM": -14.2},
      {"smiles": "Cc1oc(-c2ccc(Cl)cc2)nc1CN1CCCN(C(=O)c2ccco2)CC1", "hERG current change (%, negative = inhibition) at 1uM": -57.4},
      {"smiles": "CCc1cc2c(SCC(=O)N(C)C3CCS(=O)(=O)C3)ncnc2s1", "note": "(stereo not drawn)", "hERG current change (%, negative = inhibition) at 1uM": -7.21},
      {"smiles": "O=C(N/N=C(\\CC(=O)c1cccs1)C(F)(F)F)c1cccnc1", "hERG current change (%, negative = inhibition) at 1uM": 12.7},
      {"smiles": "Fc1ccc(CNCCc2ccc3c(c2)OCO3)cc1", "hERG current change (%, negative = inhibition) at 1uM": 13.8},
      {"smiles": "CCCNc1c(NS(=O)(=O)c2ccc(C)c(C)c2)c(=O)oc2ccccc12", "hERG current change (%, negative = inhibition) at 1uM": -6.38},
      {"smiles": "O=C(CC1NCCNC1=O)Nc1cccc([N+](=O)[O-])c1", "note": "(stereo not drawn)", "hERG current change (%, negative = inhibition) at 1uM": 6.97},
      {"smiles": "CCOc1ccc(N2C(=O)CC(N3CCc4ccccc43)C2=O)cc1", "note": "(stereo not drawn)", "hERG current change (%, negative = inhibition) at 1uM": 5.06},
      {"smiles": "CCOC(=O)c1c(C)[nH]c(C(=O)C(C)OC(=O)c2ccc(NC(=O)CC#N)cc2)c1C", "note": "(stereo not drawn)", "hERG current change (%, negative = inhibition) at 1uM": 17.5},
      {"smiles": "CCCCc1ccc(NC(=S)NN2CCOCC2)cc1", "hERG current change (%, negative = inhibition) at 1uM": 12.1},
      {"smiles": "COc1ccc(/C=C/CN2CCN(Cc3ccccc3)C(CCO)C2)cc1", "note": "(stereo not drawn)", "hERG current change (%, negative = inhibition) at 1uM": -28.9},
      {"smiles": "Fc1cccc(CN2CCN(Cc3nc(CCc4ccccc4)no3)CC2)c1", "hERG current change (%, negative = inhibition) at 1uM": 3.49},
      {"smiles": "CC(=O)c1ccc(S(=O)(=O)N2CCN(CC(=O)Nc3ccccc3C(=O)NC3CC3)CC2)cc1", "hERG current change (%, negative = inhibition) at 1uM": -43.4},
      {"smiles": "O=C(CSc1ncn[nH]1)c1cccc([N+](=O)[O-])c1", "hERG current change (%, negative = inhibition) at 1uM": 11.5},
      {"smiles": "O=C(c1ccccc1)N1CCN(C(=O)c2ccc([N+](=O)[O-])cc2)CC1", "hERG current change (%, negative = inhibition) at 1uM": -4.32},
      {"smiles": "COc1ccc(CCN(C)C2CCCN(S(=O)(=O)c3ccccc3)C2)cc1OC", "note": "(stereo not drawn)", "hERG current change (%, negative = inhibition) at 1uM": -64.9},
      {"smiles": "CC(C)n1cnc2c(NCc3ccccc3)nc(NCc3ccccc3)nc21", "hERG current change (%, negative = inhibition) at 1uM": 10.4},
      {"smiles": "O=S(=O)(Nc1nc2ccccc2nc1Cl)c1ccc2c(c1)OCCO2", "hERG current change (%, negative = inhibition) at 1uM": 8.99},
      {"smiles": "O=C(O)/C=C/c1ccc2c(c1)OCCO2", "hERG current change (%, negative = inhibition) at 1uM": 6.97},
      {"smiles": "Cc1cc(OCc2cccc(S(=O)(=O)N3CCOCC3)c2)ccc1Cl", "hERG current change (%, negative = inhibition) at 1uM": 4.05},
      {"smiles": "CCN(CC)CC(=O)N1CCCC(C(=O)c2ccccc2OC)C1", "note": "(stereo not drawn)", "hERG current change (%, negative = inhibition) at 1uM": 6.77},
      {"smiles": "O=C(Nc1cccc(-c2cccc(F)c2)c1)C1CCN(C2CCOCC2)CC1", "hERG current change (%, negative = inhibition) at 1uM": -67.8},
      {"smiles": "COc1cccc(CN2CCCN(S(=O)(=O)c3ccc(Br)cc3)CC2)c1", "hERG current change (%, negative = inhibition) at 1uM": -22.3},
      {"smiles": "CCN(CC(=O)Nc1c(F)cccc1F)C(=O)/C=C/c1ccc2c(c1)OCO2", "hERG current change (%, negative = inhibition) at 1uM": 3.1},
      {"smiles": "COc1ccc(CCNC(=O)c2cc3c(=O)n4ccccc4nc3n(CCN3CCOCC3)c2=N)cc1", "hERG current change (%, negative = inhibition) at 1uM": -82},
      {"smiles": "CCCCNC(=O)CCCn1c(=S)[nH]c2cc3c(cc2c1=O)OCO3", "hERG current change (%, negative = inhibition) at 1uM": 19.2},
      {"smiles": "O=C(OCc1nnc(-c2ccc([N+](=O)[O-])cc2)o1)C1CCN(C(=O)c2ccc(F)cc2)CC1", "hERG current change (%, negative = inhibition) at 1uM": -71.4},
      {"smiles": "COc1cccc(NC(=S)NCc2cccnc2)c1", "hERG current change (%, negative = inhibition) at 1uM": 11.1}
    ]}
  ]
}
